Reference: PubChem BioAssay AID1159580 (chemical genetic matrix, 2015)
About 2,000 (36%) of roughly 5,500 compounds were called active. Inconclusive results (about 18%) are left out. Cut-off read from the data, not from the text of the source: active = normalized growth mostly below about 0.91 (no sharp cut-off); inconclusive = no clear call, values can overlap the other calls; inactive = mostly above about 0.92. This is one part of the list.

Test: chemical genetic growth profiling, strain panel (AID 1159580);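 note: tested at 20 µM; growth read once vehicle control cultures reached saturation at 30 °C; 1 = growth at the plate median or of vehicle wells; lower values mean less growth of the strain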
Details: growth OD

Measured: normalized growth

Cc1ccc2c(c1)C1(C)CCCC(C)(C(=O)O)C1CC2 (stereo unspecified)
inactive: S. cerevisiae deletion strains, locus YAL013W, strain DEP1, stronger effect = lower value 0.982 | S. cerevisiae deletion strains, locus YBR021W, strain FUR4, stronger effect = lower value 1.04 | S. cerevisiae deletion strains, locus YBR229C, strain ROT2, stronger effect = lower value 0.972 | S. cerevisiae deletion strains, locus YCL029C, strain bik1, stronger effect = lower value 0.998 | S. cerevisiae deletion strains, locus YDL035C, strain GPR1, stronger effect = lower value 0.99 | S. cerevisiae deletion strains, locus YDL074C, strain BRE1, stronger effect = lower value 0.951 | S. cerevisiae deletion strains, locus YDL101C, strain DUN1, stronger effect = lower value 0.975 | S. cerevisiae deletion strains, locus YDL134C, strain PPH21, stronger effect = lower value 0.992 | S. cerevisiae deletion strains, locus YDL185W, strain tfp1, stronger effect = lower value 0.95 | S. cerevisiae deletion strains, locus YDL192W, strain arf1, stronger effect = lower value 1 | S. cerevisiae deletion strains, locus YDR101C, strain arx1, stronger effect = lower value 1.01 | S. cerevisiae deletion strains, locus YDR150W, strain NUM1, stronger effect = lower value 0.992 | S. cerevisiae deletion strains, locus YDR162C, strain NBP2, stronger effect = lower value 0.907 | S. cerevisiae deletion strains, locus YDR318W, strain mcm21, stronger effect = lower value 1.02 | S. cerevisiae deletion strains, locus YDR388W, stronger effect = lower value 1.01 | S. cerevisiae deletion strains, locus YDR502C, strain sam2, stronger effect = lower value 0.984 | S. cerevisiae deletion strains, locus YEL061C, strain CIN8, stronger effect = lower value 0.993 | S. cerevisiae deletion strains, locus YER110C, stronger effect = lower value 0.991 | S. cerevisiae deletion strains, locus YER155C, strain BEM2, stronger effect = lower value 1.01 | S. cerevisiae deletion strains, locus YER167W, strain BCK2, stronger effect = lower value 1.01 | S. cerevisiae deletion strains, locus YGL078C, strain dbp3, stronger effect = lower value 0.96 | S. cerevisiae deletion strains, locus YGL086W, strain mad1, stronger effect = lower value 1.03 | S. cerevisiae deletion strains, locus YGL248W, strain PDE1, stronger effect = lower value 0.994 | S. cerevisiae deletion strains, locus YGR078C, strain PAC10, stronger effect = lower value 0.979 | S. cerevisiae deletion strains, locus YGR135W, strain pre9, stronger effect = lower value 0.96 | S. cerevisiae deletion strains, locus YGR229C, strain SMI1, stronger effect = lower value 0.979 | S. cerevisiae deletion strains, locus YGR252W, strain gcn5, stronger effect = lower value 1.06 | S. cerevisiae deletion strains, locus YHR030C, strain SLT2, stronger effect = lower value 1.02 | S. cerevisiae deletion strains, locus YHR079C, strain IRE1 (second series), stronger effect = lower value 1.01 | S. cerevisiae deletion strains, locus YHR094C, strain hxt1, stronger effect = lower value 0.996 | S. cerevisiae deletion strains, locus YHR129C, strain ARP1, stronger effect = lower value 1.01 | S. cerevisiae deletion strains, locus YHR200W, strain rpn10, stronger effect = lower value 1.01 | S. cerevisiae deletion strains, locus YIL066C, strain RNR3, stronger effect = lower value 0.994 | S. cerevisiae deletion strains, locus YIL073C, strain SPO22, stronger effect = lower value 1.03 | S. cerevisiae deletion strains, locus YIL125W, strain kgd1, stronger effect = lower value 0.986 | S. cerevisiae deletion strains, locus YIR030C, strain dcg1, stronger effect = lower value 0.998 | S. cerevisiae deletion strains, locus YJL095W, strain BCK1, stronger effect = lower value 1 | S. cerevisiae deletion strains, locus YJL134W, strain LCB3, stronger effect = lower value 1.01 | S. cerevisiae deletion strains, locus YJL168C, strain set2, stronger effect = lower value 1 | S. cerevisiae deletion strains, locus YJL187C, strain SWE1 (second series), stronger effect = lower value 0.968 | S. cerevisiae deletion strains, locus YJR043C, strain POL32, stronger effect = lower value 1.05 | S. cerevisiae deletion strains, locus YJR075W, strain HOC1, stronger effect = lower value 1.01 | S. cerevisiae deletion strains, locus YKL009W, strain mrt4, stronger effect = lower value 0.999 | S. cerevisiae deletion strains, locus YKL068W, stronger effect = lower value 0.982 | S. cerevisiae deletion strains, locus YKL085W, strain MDH1 (second series), stronger effect = lower value 0.997 | S. cerevisiae deletion strains, locus YKL085W, strain MDH1, stronger effect = lower value 0.997 | S. cerevisiae deletion strains, locus YKL190W, strain CNB1, stronger effect = lower value 0.989 | S. cerevisiae deletion strains, locus YKR001C, strain vps1, stronger effect = lower value 1.01 | S. cerevisiae deletion strains, locus YLR039C, strain RIC1, stronger effect = lower value 0.862 | S. cerevisiae deletion strains, locus YLR058C, strain SHM2, stronger effect = lower value 0.989 | S. cerevisiae deletion strains, locus YLR102C, strain apc9, stronger effect = lower value 0.989 | S. cerevisiae deletion strains, locus YLR262C, strain YPT6, stronger effect = lower value 0.806 | S. cerevisiae deletion strains, locus YLR268W, strain sec22, stronger effect = lower value 0.965 | S. cerevisiae deletion strains, locus YLR330W, strain CHS5, stronger effect = lower value 1 | S. cerevisiae deletion strains, locus YLR342W, strain FKS1 (second series), stronger effect = lower value 1.06 | S. cerevisiae deletion strains, locus YLR371W, strain rom2, stronger effect = lower value 1.02 | S. cerevisiae deletion strains, locus YLR418C, strain cdc73, stronger effect = lower value 0.967 | S. cerevisiae deletion strains, locus YML016C, strain PPZ1, stronger effect = lower value 0.998 | S. cerevisiae deletion strains, locus YML032C, strain rad52, stronger effect = lower value 1.03 | S. cerevisiae deletion strains, locus YML124C, strain tub3, stronger effect = lower value 1 | S. cerevisiae deletion strains, locus YMR078C, strain ctf18, stronger effect = lower value 0.994 | S. cerevisiae deletion strains, locus YMR223W, strain ubp8, stronger effect = lower value 1.03 | S. cerevisiae deletion strains, locus YMR263W, strain SAP30, stronger effect = lower value 0.973 | S. cerevisiae deletion strains, locus YMR307W, strain GAS1, stronger effect = lower value 0.976 | S. cerevisiae deletion strains, locus YNL067W, strain RPL9B, stronger effect = lower value 0.974 | S. cerevisiae deletion strains, locus YNL128W, strain TEP1, stronger effect = lower value 0.949 | S. cerevisiae deletion strains, locus YNL153C, strain GIM3, stronger effect = lower value 0.957 | S. cerevisiae deletion strains, locus YNL233W, strain BNI4, stronger effect = lower value 0.993 | S. cerevisiae deletion strains, locus YNL250W, strain rad50, stronger effect = lower value 0.972 | S. cerevisiae deletion strains, locus YNL271C, strain bni1, stronger effect = lower value 0.994 | S. cerevisiae deletion strains, locus YNL298W, strain CLA4, stronger effect = lower value 0.968 | S. cerevisiae deletion strains, locus YNL307C, strain MCK1, stronger effect = lower value 1.01 | S. cerevisiae deletion strains, locus YNL322C, strain KRE1, stronger effect = lower value 0.997 | S. cerevisiae deletion strains, locus YNR052C, strain pop2, stronger effect = lower value 1.02 | S. cerevisiae deletion strains, locus YOL006C, strain TOP1, stronger effect = lower value 0.956 | S. cerevisiae deletion strains, locus YOL012C, strain htz1 1.15 | S. cerevisiae deletion strains, locus YOL147C, strain pex11, stronger effect = lower value 1 | S. cerevisiae deletion strains, locus YOR061W, strain CKA2, stronger effect = lower value 0.973 | S. cerevisiae deletion strains, locus YOR069W, strain VPS5, stronger effect = lower value 1 | S. cerevisiae deletion strains, locus YOR136W, strain idh2, stronger effect = lower value 1.01 | S. cerevisiae deletion strains, locus YOR144C, strain elg1, stronger effect = lower value 1 | S. cerevisiae deletion strains, locus YOR184W, strain ser1, stronger effect = lower value 1.05 | S. cerevisiae deletion strains, locus YOR316C, strain cot1, stronger effect = lower value 0.999 | S. cerevisiae deletion strains, locus YPL055C, strain LGE1, stronger effect = lower value 0.946 | S. cerevisiae deletion strains, locus YPL241C, strain CIN2, stronger effect = lower value 0.997 | S. cerevisiae deletion strains, locus YPR119W, strain clb2, stronger effect = lower value 1 | S. cerevisiae deletion strains, locus YPR141C, strain kar3, stronger effect = lower value 0.939 | S. cerevisiae deletion strains, locus YPR163C, strain tif3, stronger effect = lower value 1 | S. cerevisiae deletion strains, locus YPR167C, strain met16, stronger effect = lower value 0.995 | S. cerevisiae deletion strains, strain wtn01, stronger effect = lower value 0.999 | S. cerevisiae strains, strain wild type, stronger effect = lower value 0.993
